Source: PubChem BioAssay
Pf apPOL block: Pf-apPOL inhibitors, biochemical, fluorescence | Plasmodium falciparum apicoplast DNA polymerase (apPOL) | Recombinant Pf-apPOL, molecular beacon fluorescence, 1.5 h | inhibition, % at 10 µM | actives 0.25% (n = 210,000) | AID 1794808, 2022
mHTT CaM bind: mutant huntingtin-calmodulin interaction inhibitors – biochemical, AlphaScreen, primary screen; AlphaScreen His-mHTT/GST-CaM binding, luminescence; inhibition, % at 15 µM; actives 3.6% (n = 190,000);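 note: 0% = both proteins with DMSO and 100% = one protein alone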
Target sequence (P42858 whole entry, looked up, stated change not applied): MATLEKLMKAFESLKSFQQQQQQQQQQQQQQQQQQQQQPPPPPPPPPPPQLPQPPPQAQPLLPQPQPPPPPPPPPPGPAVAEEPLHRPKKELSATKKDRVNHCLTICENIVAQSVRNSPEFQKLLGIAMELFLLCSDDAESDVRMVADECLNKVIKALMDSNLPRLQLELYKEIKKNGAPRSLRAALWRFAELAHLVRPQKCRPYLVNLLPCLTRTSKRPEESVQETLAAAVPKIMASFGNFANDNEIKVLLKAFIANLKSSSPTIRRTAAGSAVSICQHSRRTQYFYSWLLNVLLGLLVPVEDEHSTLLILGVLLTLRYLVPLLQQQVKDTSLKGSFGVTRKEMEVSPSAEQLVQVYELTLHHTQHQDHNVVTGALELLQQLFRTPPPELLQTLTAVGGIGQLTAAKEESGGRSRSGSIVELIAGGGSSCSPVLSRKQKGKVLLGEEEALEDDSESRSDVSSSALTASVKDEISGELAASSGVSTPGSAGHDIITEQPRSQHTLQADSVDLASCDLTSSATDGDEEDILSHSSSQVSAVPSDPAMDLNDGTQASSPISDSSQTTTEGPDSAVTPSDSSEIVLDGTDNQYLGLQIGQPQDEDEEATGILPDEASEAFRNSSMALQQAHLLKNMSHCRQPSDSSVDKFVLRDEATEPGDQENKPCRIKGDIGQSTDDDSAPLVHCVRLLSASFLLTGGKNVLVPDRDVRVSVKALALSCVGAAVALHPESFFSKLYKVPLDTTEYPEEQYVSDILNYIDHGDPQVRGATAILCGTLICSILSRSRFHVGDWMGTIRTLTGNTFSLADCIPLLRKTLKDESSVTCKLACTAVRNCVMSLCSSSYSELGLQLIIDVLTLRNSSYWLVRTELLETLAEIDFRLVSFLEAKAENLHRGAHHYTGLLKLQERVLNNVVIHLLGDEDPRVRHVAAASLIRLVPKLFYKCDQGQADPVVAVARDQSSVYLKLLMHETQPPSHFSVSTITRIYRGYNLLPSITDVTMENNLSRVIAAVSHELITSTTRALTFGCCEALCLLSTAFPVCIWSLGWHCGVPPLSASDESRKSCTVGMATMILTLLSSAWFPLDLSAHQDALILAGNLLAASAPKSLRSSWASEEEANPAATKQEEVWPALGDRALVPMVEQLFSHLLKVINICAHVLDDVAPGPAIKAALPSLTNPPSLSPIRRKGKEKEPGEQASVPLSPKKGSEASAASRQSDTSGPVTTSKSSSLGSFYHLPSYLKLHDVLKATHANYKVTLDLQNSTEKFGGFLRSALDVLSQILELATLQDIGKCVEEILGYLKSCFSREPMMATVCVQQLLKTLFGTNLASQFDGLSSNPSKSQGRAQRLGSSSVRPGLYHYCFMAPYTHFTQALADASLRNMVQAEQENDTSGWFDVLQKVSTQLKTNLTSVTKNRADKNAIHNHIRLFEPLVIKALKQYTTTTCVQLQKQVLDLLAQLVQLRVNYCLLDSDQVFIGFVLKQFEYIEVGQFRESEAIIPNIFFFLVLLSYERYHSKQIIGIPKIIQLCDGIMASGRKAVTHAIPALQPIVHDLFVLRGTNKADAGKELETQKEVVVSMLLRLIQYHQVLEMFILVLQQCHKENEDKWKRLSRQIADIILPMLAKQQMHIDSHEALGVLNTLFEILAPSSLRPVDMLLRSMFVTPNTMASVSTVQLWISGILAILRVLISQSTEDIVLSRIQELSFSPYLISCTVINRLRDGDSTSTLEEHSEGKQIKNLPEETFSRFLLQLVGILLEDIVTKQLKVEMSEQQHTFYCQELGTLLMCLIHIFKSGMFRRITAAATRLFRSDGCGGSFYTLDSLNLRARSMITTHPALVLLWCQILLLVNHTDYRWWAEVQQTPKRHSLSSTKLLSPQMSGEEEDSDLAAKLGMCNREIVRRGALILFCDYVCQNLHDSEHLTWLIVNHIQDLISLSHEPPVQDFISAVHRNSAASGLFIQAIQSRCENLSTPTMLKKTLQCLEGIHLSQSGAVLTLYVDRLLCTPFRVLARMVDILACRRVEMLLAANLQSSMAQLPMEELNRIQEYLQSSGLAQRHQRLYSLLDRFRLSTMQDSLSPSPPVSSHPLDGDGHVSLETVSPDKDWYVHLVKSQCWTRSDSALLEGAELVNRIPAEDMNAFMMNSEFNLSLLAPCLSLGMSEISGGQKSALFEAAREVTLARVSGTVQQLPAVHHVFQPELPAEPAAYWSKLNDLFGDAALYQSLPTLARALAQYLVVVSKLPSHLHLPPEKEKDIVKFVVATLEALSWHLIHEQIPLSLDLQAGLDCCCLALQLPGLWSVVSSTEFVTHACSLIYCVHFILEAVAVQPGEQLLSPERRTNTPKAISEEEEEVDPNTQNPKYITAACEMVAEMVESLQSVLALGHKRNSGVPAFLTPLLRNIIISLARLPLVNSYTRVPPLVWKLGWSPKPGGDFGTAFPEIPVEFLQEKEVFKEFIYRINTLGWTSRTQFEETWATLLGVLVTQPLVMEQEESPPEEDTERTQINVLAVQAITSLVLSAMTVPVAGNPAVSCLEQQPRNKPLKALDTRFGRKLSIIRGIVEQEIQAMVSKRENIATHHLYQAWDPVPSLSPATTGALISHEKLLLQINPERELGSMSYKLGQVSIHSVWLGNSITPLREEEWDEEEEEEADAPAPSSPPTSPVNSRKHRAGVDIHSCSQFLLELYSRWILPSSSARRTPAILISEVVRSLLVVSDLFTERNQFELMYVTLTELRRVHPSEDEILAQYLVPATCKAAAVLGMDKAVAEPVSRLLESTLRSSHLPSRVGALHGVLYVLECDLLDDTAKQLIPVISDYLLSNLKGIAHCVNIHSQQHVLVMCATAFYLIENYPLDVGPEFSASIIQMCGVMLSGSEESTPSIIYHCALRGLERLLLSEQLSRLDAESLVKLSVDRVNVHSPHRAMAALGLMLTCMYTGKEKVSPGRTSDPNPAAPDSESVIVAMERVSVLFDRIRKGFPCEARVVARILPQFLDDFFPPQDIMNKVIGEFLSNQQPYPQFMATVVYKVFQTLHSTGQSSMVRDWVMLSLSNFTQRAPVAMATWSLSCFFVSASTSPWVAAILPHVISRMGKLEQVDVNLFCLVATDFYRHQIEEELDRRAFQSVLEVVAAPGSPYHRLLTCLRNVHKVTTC
The depositor's hits bear a star; · = no result given; ! = not confirmed by another sample. The full list was thinned out, with hits kept by preference. Cut-off read from the data, not from the text of the source: active = inhibition above about 50%; inactive = the rest.

SMILES	Pf apPOL block	mHTT CaM bind
O=C(NCc1ccco1)N1CCc2c(nc3cc(-c4ccccc4Cl)[nH]n3c2=O)C1	-2	24
CC(=O)Nc1nonc1N1C(=N)S/C(=C\c2ccc(-c3ccc(F)c(Cl)c3)o2)C1=O	1	26
CCOc1ccc(NC(=O)C2CN(S(=O)(=O)c3cccnc3)CC23CCCCC3)cc1 (centres undefined)	-1	52*
CC(C)(C)[C@@H]1CCC(=O)N(CC[C@H](Sc2ccccc2)c2ccccc2)CC1	-1	-6
CC(C)(C)C(=O)Nc1nnc(C2CC(=O)N(c3ccccc3)C2)o1 (centres undefined)	-1	4
COCCn1cc2c3c(cccc31)CN(C(=O)Cc1cccc(OC)c1)CC2	-6	46
O=C1[C@H](Cc2ccccc2)NCCCC[C@@H](c2ccc(Cl)cc2)N1Cc1ccccc1	-4	91*
Cc1ccccc1OCC(O)CNS(=O)(=O)c1ccccc1C(=O)O (centres undefined)	2	-2
Cc1ccc(S(=O)(=O)Nc2ccc(N3C(=O)CC(c4ccc(OC(C)C)cc4)C3=O)cc2)cc1 (centres undefined)	-5	9
CN(CC(=O)N1N=C(c2ccc(F)cc2)CC1c1ccc(F)cc1)C(=O)C1CC1 (centres undefined)	-1	22
CCc1ccc(S(=O)(=O)Nc2ccc(Cl)cn2)cc1	10	-1
O=[N+]([O-])c1cc(C=Nc2ccc(Cl)cc2)ccc1Cl	2	19
CC1=NN(c2ccccc2)C(=O)/C1=C/c1ccc[nH]1	-10	81*
Oc1ccc(Cl)c(C(Nc2ccccn2)c2ccc3cccnc3c2O)c1 (centres undefined)	0	100*
Cc1nn(CCCC(=O)Nc2cc(Oc3ccc4c(c3)CCC4)cc([N+](=O)[O-])c2)c(C)c1[N+](=O)[O-]	7	0
Cc1ccc(S(=O)(=O)Nc2ccc3oc4ccccc4c3c2)cc1[N+](=O)[O-]	-2	97*
O=C(NCc1ccccc1F)c1cc2n(n1)C(C(F)(F)F)CC(c1ccco1)N2 (centres undefined)	-3	-3
O=C(Nc1ccc(-c2csnn2)cc1)c1ccccc1C(F)(F)F	6	·
Cc1cc(C(=O)Nc2nc3c(s2)CN(S(=O)(=O)c2ccc(Cl)s2)CC3)no1	2	-1
O=C1CC(c2ccc(F)cc2)Sc2nc(-c3ccc(F)cc3)nn21 (centres undefined)	7	-5
COc1ccc(C(=O)Nc2nnc(C(C)(C)C)s2)cc1	2	8
CN(CC1CC(c2ccc(Cl)cc2)=NO1)C(=O)C1CCCC1 (centres undefined)	-6	-8
O=C(Nc1ccccc1[N+](=O)[O-])c1ccc(Cl)c(S(=O)(=O)Nc2ccc(Cl)cc2)c1	-17	86*
COc1ccc([N+](=O)[O-])cc1N1C(=O)c2cccc([N+](=O)[O-])c2C1=O	-1	1
CCN1c2ccccc2C(=O)NC12CCN(C(=O)NCCc1ccccc1)CC2	-2	-2
SMILES	Pf apPOL block	mHTT CaM bind
CCOc1ccc(NC(NC(=O)c2cccs2)C(=O)c2ccccc2)cc1 (centres undefined)	-1	56*
CCOc1ccc(-c2c(C#N)c(N)nc(SCC(=O)c3ccc(O)c(O)c3)c2C#N)cc1	-8	69*
COc1cccc(N2CC(C(=O)Nc3c(C(N)=O)oc4ccccc34)CC2=O)c1 (centres undefined)	-3	59*
O=C(COc1ccc(Cl)cc1)Nc1cccc(-c2nc3ncccc3o2)c1	-7	50*!
O=C(c1nccc2ccccc12)N1CCc2nc3cc(-c4ccccc4)[nH]n3c(=O)c2C1	0	56*
COc1ccc(C2CC(=O)Oc3c(C(CCN4CCCC(C)C4)c4ccc(N(C)C)cc4)c(OC)cc(OC)c32)cc1 (centres undefined)	-6	101*
Cc1ccnc(N2CCCC(C(=O)NCc3ccccc3F)C2)n1 (centres undefined)	-2	-5
O=C(CS(=O)(=O)Cc1ccccc1)Nc1nnc(-c2ccccc2Cl)o1	-29	2
Cc1nc(C)c(-c2csc(NCc3ccco3)n2)s1	-6	12
O=C1OCCN1C(=O)[C@H]1[C@H](c2ccc(F)cc2)C(c2ccc(F)cc2)=NN1c1ccccc1	1	24
COc1ccc(CN2CCN(Cc3cc(OC)c(OC)cc3OC)CC2)c(OC)c1	-8	-2
CSc1cccc(NC(=O)CN2CCC3(CC2)N=C(c2cccc(C)c2)C(=O)N3)c1	5	70*
Cc1ccc(Cl)cc1N1CCN(CCCNC(=O)C2(n3cccc3)CCCCC2)CC1	-12	86*
COc1ccc([N+](=O)[O-])cc1C1Oc2ccccc2C2CC(c3cccs3)=NN21 (centres undefined)	0	28
O=C(c1cc2ccccc2o1)N1CCN=C1SCc1ccccc1F	-6	-11
COC(=O)C1CN(CCc2ccccc2)CCS(=O)(=O)N1Cc1ccccc1 (centres undefined)	-3	12
Cc1ccc2[nH]c3c(c2c1)CN(C)CC3	-2	3
COc1cccc(C2CC(C(F)(F)F)n3ncc(C(=O)NCCCn4ccnc4)c3N2)c1 (centres undefined)	-2	4
CN(C)c1cccc(OCc2noc(-c3ccccc3Cl)n2)c1	-9	68*
CS(=O)(=O)NCCSc1ccc(Cl)cc1	-4	-7
COc1ccc(C2C(C#N)=C(N)N(c3ncn[nH]3)C3=C2C(=O)CCC3)cc1OC (centres undefined)	-2	3
N#CC1=C(N)N(c2ccc(Br)cc2F)C2=C(C(=O)CCC2)C1c1cccs1 (centres undefined)	0	54*
Clc1ccc(-c2csc(Nc3ccccc3)n2)cc1	0	·
CCOc1ccc(C2CC(c3cccc(OC)c3)n3nc(N)nc3N2)cc1 (centres undefined)	-5	16
CCn1c(N)c(C(N)=O)[nH]c1=S	·	6
SMILES	Pf apPOL block	mHTT CaM bind
COc1ccc(C=C2Oc3c(ccc4c3CN(Cc3ccco3)CO4)C2=O)c(OC)c1	-17	68*
C=CCc1ccccc1OCC(O)CN1CCN(c2cccc(Cl)c2)CC1 (centres undefined)	-2	99*
COc1cccc(C2CC(c3cccc(C)c3)=NN2C(=O)CN2CCCC2)c1 (centres undefined)	6	100*
COc1ccc(OC)c(Nc2nc3nonc3nc2Nc2ccc(F)cc2)c1	5	14
O=[N+]([O-])c1cc([N+](=O)[O-])c2cccnc2c1Nc1ccc(N2CCOCC2)cc1	-2	56*
COc1ccc2c(c1)OC(=Cc1ccco1)C2=O	0	16
Oc1cc(O)c2ncccc2c1	1	100*
O=[N+]([O-])c1ccc(O)c(N=Cc2sc3ccccc3c2O)c1	-5	43
CN(Cc1ccccc1)S(=O)(=O)c1cc(C(=O)Nc2ccc(F)c(F)c2)ccc1F	27	-1
COc1cc(/C=C2\SC(=O)N(c3ccccc3)C2=O)cc(Br)c1O	-6	8
CCOC(=O)c1ccc(N=Cc2cc(I)cc(I)c2O)cc1	-26	·
CC(=O)Nc1cccc(N2CC(C(=O)Nc3ccc(C)cc3C)CC2=O)c1 (centres undefined)	0	10
Cc1ccc(C(NC(=O)c2ccccc2)c2ccc3cccnc3c2O)cc1 (centres undefined)	-3	100*
COc1cccc(-c2cc(C3CCN(C(=O)Nc4cc(Cl)ccc4OC)CC3)[nH]n2)c1	-2	30
CCN(CC)c1ccc(C(=O)N2CCC(c3cc(N)on3)CC2)cc1	-8	7
O=C(c1nn2c(c1Cl)NC(c1ccccc1)CC2C(F)(F)F)N1CCCCCC1 (centres undefined)	-2	50
CC1(C)C(C=C(Cl)Cl)C1C(=O)Nc1sc2c(c1C#N)CCCC2 (centres undefined)	92*	-2
COc1ccc(/C=C2\SC(=O)N(CC(=O)Nc3cccc(O)c3)C2=O)cc1OC	-2	23
Cc1ccc(-n2nc3c(c2NC(=O)c2ccc(F)cc2)CSC3)c(C)c1	57*	28
COc1ccc(N2CC(c3nnc(NC(=O)c4ccc(C(C)(C)C)cc4)o3)CC2=O)cc1 (centres undefined)	-3	8
